Bfl-1 A1 inh – caspase 3/7 activation in MEF A1-2A-BIM cells, primary screen, A1 inhibitor project, cell-based, luminescence, HTS | 330,000 tested, 0.066% active | caspase activation, % (test concentration not listed) | AID 2462, 2010 | Caspase-Glo 3/7 luminescence, 3 h; percent of clofoctol response, vehicle zero;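 active = over half of replicate activation scores above 10%, or exactly half above 10 with the replicate mean above 10; inconclusive = replicate mean below 10 yet half the replicates above 10; inactive = over half of replicates below 10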
aSyn UTR inh – MLPCN primary screen, SNCA 5' untranslated region. alpha-synuclein 5'UTR reporter, inhibitor activity. inhibition, % (tested at 7.5 µM). 300,000 tested, 0.82% active. AID 1813, 2009; in the data active = inhibition above about 60%; inconclusive = no clear call, values can overlap the other calls;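 also: H4 neuroglioblastoma cells stably carrying SNCA 5'UTR luciferase fusion; 0% = DMSO wells and 100% = positive control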
Beta apoptosis – inhibitors of cytokine-induced beta cell apoptosis, primary screen, luminescence | 300,000 tested, 0.8% active | INS-1E cytokine-induced death, ATP luminescence, 48 h; percent of positive-control rescue, neutral wells zero | protection from apoptosis, % (concentration not given with the values) | AID 435005, 2010;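 active = Every replicate reaches about 75%, or at least half do and their mean reaches it too, limit read from the data; inconclusive = At least half of replicates reach the limit but their mean does not; inactive = Under half of replicates reach the limit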;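 also: 0% = cytokine-treated negative control wells and 100% = positive control rescue; higher means more ATP so stronger rescue from cytokine killing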
Mdm2 MdmX PPI – inhibitors of human Mdm2-MdmX association, primary screen, cell-based, luminescence, split luciferase, SaOS-2, uHTS; SaOS-2 split-luciferase Mdm2/MdmX complementation; inhibition, % at 8 µM; 330,000 tested, 3% active; AID 485346, 2010;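 active = inhibition of at least 50% at 8 µM in the primary screen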
CSC inhib – cancer stem cell viability inhibitors, primary screen, luminescence; 300,000 tested, 1.1% active; AID 2717, 2010; inhibition, % at 7.5 µM; cancer stem cell-like cells viability; in the data active = inhibition above about 75%; inconclusive = no clear call, values can overlap the other calls; tested in HMLE shEcad cells
Mdm2 MdmX conf – Mdm2-MdmX complex disruptors, retested hits, confirmation, luminescence, single concentration | AID 489028, 2010 | shares compounds with Mdm2 MdmX PPI | 10,000 tested, 55% active | inhibition, % at 8 µM | Mdm2-MdmX binding, luminescent assay; in the data active = inhibition above about 40%
Full FLuc ctr – full-length luciferase signal inhibition, confirmation, counter-screen for Mdm2/MdmX interaction inhibitor project, cell-based, single concentration, SaOS-2; shares compounds with Mdm2 MdmX PPI; SaOS-2 full-length luciferase counterscreen, luminescence; inhibition, % at 8 µM; 6,200 tested, 77% active;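 active = mean inhibition at 8 µM reaching about 37%, which flags the compound as non-specific, limit read from the data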;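 also: p53-null SaOS-2 cells with luciferase driven by a doxycycline-inducible promoter; compound on cells about two nights before reading with doxycycline added after day one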
Active calls of the source: *. A selection: hits, their analogues and other compounds. The true share with any hit is near 4.1%.

How did O=C(COc1ccc(/C=N/NC(=O)c2cc3ccccc3o2)cc1Cl)Nc1ccccc1 do in these assays?
Bfl-1 A1 inh: 64*; aSyn UTR inh: 101*; Beta apoptosis: -4; Mdm2 MdmX PPI: 97*; CSC inhib: 116*; Mdm2 MdmX conf: -100

Results for Brc1ccc(N/N=C(/N=Nc2nn[nH]n2)c2ccccc2)cc1 ?
Bfl-1 A1 inh: 0; aSyn UTR inh: 97*; Beta apoptosis: 96*; Mdm2 MdmX PPI: 77*; CSC inhib: -10; Mdm2 MdmX conf: 85*; Full FLuc ctr: 14

Results for O=C(Nc1ccccc1)Nc1nnc(Cc2ccc([N+](=O)[O-])cc2)s1 ?
Bfl-1 A1 inh: -1; aSyn UTR inh: 11; Beta apoptosis: -5; Mdm2 MdmX PPI: 66*; CSC inhib: 11; Mdm2 MdmX conf: 13

How did Cc1ccc(C(=O)C[n+]2cc(-c3ccc(C)cc3)n3c2CCCCC3)cc1 do in these assays?
Bfl-1 A1 inh: -1; aSyn UTR inh: 5; Beta apoptosis: 125*; Mdm2 MdmX PPI: 53*; CSC inhib: 10; Mdm2 MdmX conf: 54*; Full FLuc ctr: 48*

What do the screens show for `Cn1c(Oc2ccc(Cl)cc2)c(C=O)c2ccccc21`?
Bfl-1 A1 inh: 0; aSyn UTR inh: 8; Beta apoptosis: 9; Mdm2 MdmX PPI: 50*; CSC inhib: 14; Mdm2 MdmX conf: 41*; Full FLuc ctr: 34

What do the screens show for `COc1cc(C(=O)Nc2ccc(C)cc2)c2ccccc2n1`?
Bfl-1 A1 inh: 0; aSyn UTR inh: 82*; Beta apoptosis: 18; Mdm2 MdmX PPI: 64*; CSC inhib: 50; Mdm2 MdmX conf: 48*; Full FLuc ctr: 84*

What do the screens show for `O=C(CS(=O)c1ccc(C(F)(F)F)cc1[N+](=O)[O-])Oc1ccc(Cl)cc1` (stereo not drawn)?
Bfl-1 A1 inh: 0; aSyn UTR inh: 1; Beta apoptosis: -25; Mdm2 MdmX PPI: 18; CSC inhib: 4

What do the screens show for `CCCC(=O)N/C(N)=N/c1nc(C)c2cc(C)ccc2n1`?
Bfl-1 A1 inh: 0; aSyn UTR inh: -31; Beta apoptosis: 2; Mdm2 MdmX PPI: 31; CSC inhib: 11

How did COc1ccc(-n2nc3c(N4CCC(C(=O)NCC(C)c5ccccc5)CC4)nnc(C)c3c2C)cc1 (stereo not drawn) do in these assays?
Bfl-1 A1 inh: -1; aSyn UTR inh: 3; Beta apoptosis: 13; Mdm2 MdmX PPI: 70*; CSC inhib: -3; Mdm2 MdmX conf: 7

How did N#CC(C#N)=c1ccc2c(c1)NC1(CCCCC1)N=2 do in these assays?
Bfl-1 A1 inh: -1; aSyn UTR inh: -337; Beta apoptosis: 20; Mdm2 MdmX PPI: 71*; CSC inhib: 62; Mdm2 MdmX conf: 50*; Full FLuc ctr: 20

Results for CCCC(=O)NC(c1cccs1)c1cc(Cl)c2cccnc2c1O (stereo not drawn) ?
Bfl-1 A1 inh: 1; aSyn UTR inh: 99*; Beta apoptosis: 93*; Mdm2 MdmX PPI: 82*; CSC inhib: 11; Mdm2 MdmX conf: 69*; Full FLuc ctr: 25

Results for O=C(CCn1cnc(-c2ccccc2)c1-c1ccccc1)N/N=C/c1ccccc1O ?
Bfl-1 A1 inh: 0; aSyn UTR inh: 25; Beta apoptosis: 38; Mdm2 MdmX PPI: 76*; CSC inhib: 67; Mdm2 MdmX conf: 69*; Full FLuc ctr: 26

What do the screens show for `COc1ccc(-c2cc(C(=O)Nc3cccc(S(=O)(=O)NCc4ccco4)c3)c3ccccc3n2)cc1OC`?
Bfl-1 A1 inh: 0; aSyn UTR inh: 23; Beta apoptosis: 11; Mdm2 MdmX PPI: 54*; Mdm2 MdmX conf: 66*; Full FLuc ctr: 64*

What do the screens show for `Cc1ccc(C(=O)C(C(=O)/C=C/c2ccccc2)=C2SCCCS2)cc1`?
Bfl-1 A1 inh: 1; aSyn UTR inh: -102; Mdm2 MdmX PPI: 98*; CSC inhib: inconclusive; Mdm2 MdmX conf: 90*; Full FLuc ctr: 54*

Results for O=C(N/N=C1\CCCc2ccccc21)C(O)c1ccccc1 (stereo not drawn) ?
Bfl-1 A1 inh: 0; aSyn UTR inh: -31; Beta apoptosis: 1; Mdm2 MdmX PPI: -14; CSC inhib: -8

What do the screens show for `Cc1c(Cl)cccc1-n1cnc(=O)c2ccccc21`?
Bfl-1 A1 inh: 0; aSyn UTR inh: 13; Beta apoptosis: 7; Mdm2 MdmX PPI: 2; CSC inhib: -3

Results for COc1ccc(S(=O)(=O)Nc2noc3ccccc23)cc1 ?
Bfl-1 A1 inh: 0; aSyn UTR inh: 17; Beta apoptosis: -4; Mdm2 MdmX PPI: -34; CSC inhib: -2

How did CC(C)CN(C(=O)COC(=O)Cc1c[nH]c2ccccc12)c1c(N)n(Cc2ccccc2)c(=O)[nH]c1=O do in these assays?
Bfl-1 A1 inh: 0; aSyn UTR inh: 21; Beta apoptosis: 0; Mdm2 MdmX PPI: -2; CSC inhib: 11

How did COc1ccccc1C(=O)NC(CCSC)C(=O)NNC(=O)c1ccncc1 (stereo not drawn) do in these assays?
Bfl-1 A1 inh: 0; aSyn UTR inh: -6; Beta apoptosis: 0; Mdm2 MdmX PPI: 12; CSC inhib: 5

What do the screens show for `O=C(/C=C/c1cccs1)Nc1nccs1`?
Bfl-1 A1 inh: -8; aSyn UTR inh: -97; Beta apoptosis: -4; Mdm2 MdmX PPI: -125; CSC inhib: 6

How did Cc1ccc(Cn2c(O)c(N=O)c3ccccc32)cc1 do in these assays?
Bfl-1 A1 inh: 0; aSyn UTR inh: 4; Beta apoptosis: 4; Mdm2 MdmX PPI: 23; CSC inhib: 35

How did O=c1[nH]c(=O)n(Cc2ccccc2)c2c1C(C(F)(F)F)(C(F)(F)F)N=C(c1ccco1)N2 do in these assays?
Bfl-1 A1 inh: 0; aSyn UTR inh: 26; Beta apoptosis: 18; Mdm2 MdmX PPI: -1; CSC inhib: 4

How did CCc1cccc2c(C(=O)CN3C(=O)N(C)C4(CCCCC4)C3=O)c[nH]c12 do in these assays?
Bfl-1 A1 inh: -1; Beta apoptosis: 0; Mdm2 MdmX PPI: 52*; Mdm2 MdmX conf: 24

How did CC(c1ccccc1)C(CC(=O)O)C(=O)Nc1ccc(Cl)c(Cl)c1 (stereo not drawn) do in these assays?
Bfl-1 A1 inh: 0; aSyn UTR inh: -1; Beta apoptosis: -5; Mdm2 MdmX PPI: 3; CSC inhib: -6

What do the screens show for `CCSc1nnc(NC(=O)c2cnccn2)s1`?
Bfl-1 A1 inh: 0; aSyn UTR inh: -43; Beta apoptosis: -6; Mdm2 MdmX PPI: 15; CSC inhib: -19

Results for COc1ccc(Nc2oc(COc3ccccc3OC)nc2C#N)cc1 ?
Bfl-1 A1 inh: 0; aSyn UTR inh: 98*; Beta apoptosis: 6; Mdm2 MdmX PPI: 68*; CSC inhib: 1; Mdm2 MdmX conf: 64*; Full FLuc ctr: 72*

High-throughput results from PubChem.
